# PubChem BioAssay AID1851 (National Center for Advancing Translational Sciences (NCATS), 2009)
# The campaign covered roughly 16,000 compounds. About 5,700 (36%) were called active. Roughly 24% stayed inconclusive and do not appear here. The list shows a part of the results. Unmarked numbers belong to inactive results. Calls come from the whole dose curve; as a rule, active = well fitted curve in the direction sought with a large enough effect; inconclusive = small, poorly fitted or top-dose-only effect, or effect the other way; inactive = no such curve, though single readings can be large or run the other way.
# Target: Cytochrome P450 1A2 (Homo sapiens) (UniProt P05177)
# Sequence (P05177 whole entry, looked up): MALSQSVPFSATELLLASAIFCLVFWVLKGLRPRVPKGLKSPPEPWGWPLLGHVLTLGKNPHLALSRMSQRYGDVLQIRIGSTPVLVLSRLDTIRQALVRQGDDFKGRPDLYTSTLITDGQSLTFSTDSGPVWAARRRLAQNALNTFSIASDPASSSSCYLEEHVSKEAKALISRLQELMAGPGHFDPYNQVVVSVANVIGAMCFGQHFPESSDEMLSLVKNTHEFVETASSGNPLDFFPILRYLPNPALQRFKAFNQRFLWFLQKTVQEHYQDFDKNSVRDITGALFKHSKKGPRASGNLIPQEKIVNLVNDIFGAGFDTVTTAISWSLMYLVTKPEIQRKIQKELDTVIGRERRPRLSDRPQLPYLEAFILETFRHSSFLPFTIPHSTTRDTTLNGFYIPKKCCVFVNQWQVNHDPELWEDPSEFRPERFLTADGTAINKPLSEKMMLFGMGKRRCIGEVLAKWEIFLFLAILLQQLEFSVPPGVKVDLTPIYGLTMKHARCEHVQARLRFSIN
# Test: Cytochrome panel assay with activity outcomes
# Conditions: recombinant CYP, pro-luciferin dealkylation, luminescence, p450-cyp1a2; series mostly up to 57.1 µM; activity, negative = inhibition: at the top concentration
# % is set by controls: 0 for no effect and ±100 for the full control effect.
SMILES,"activity, negative = inhibition",AC50
CN(C)c1ncc2nc(-c3cc(F)cc(F)c3)c(=O)n(Cc3ccc(F)cc3)c2n1,-14.8%,–
CN(C)Cc1ccc(O)c(CN(C)C)n1,-8.37% [at 11.4 µM],–
CN(C)c1ccc(/C=C2/C(=O)N(c3ccc([N+](=O)[O-])cc3)N=C2N2CCOCC2)cc1,-19%,–
CN(C)Cc1ccccc1-c1ccc2ncnc(NC3CCNCC3)c2c1,-9.16%,–
Cc1ccc(C(=O)c2cn(-c3ccc(F)c(Cl)c3)nn2)cc1,24.6%,–
CN(C)C[C@H]1CCC[C@@H](CN(C)C)C1=O,-12.2% [at 11.4 µM],–
CCOC(=O)c1cc(NC(=O)c2ccc(C)cc2)c(=O)oc1-c1ccccc1,-24.4%,–
CCCN(C(=O)Cc1nc(N)n[nH]1)C1(C(=O)Nc2ccccc2C)CCCCC1,-8.95%,–
CCCCCCCCCCn1c2c(c(=N)c3c1CCC3)CCC2,–,14.1 µM (active)
Cn1nc(C(F)(F)F)c(/C=N/OC(=O)c2ccc(Cl)cc2)c1Cl,–,12.6 µM (active)
COc1cccc(Cn2c(=O)cnc3cncnc32)c1,–,15.8 µM (active)
COC(=O)[C@@]1(Cc2ccc(OC)cc2)[C@@H]2C(=CC(=O)[C@H]2CC(=O)C(=O)N(C)C)CN1C(=O)c1ccccc1,1.41%,–
O=c1nc(-c2ccccc2)n(-c2ccccc2)c2ncccc12,-20.5%,–
O=[N+]([O-])c1cc(C(F)(F)F)ccc1NCCCCNS(=O)(=O)c1ccc2ccccc2c1,-31.8%,–
Cc1ccc(NC(=O)c2sc3ccccc3c2Cl)nc1,–,2.51 µM (active)
Cc1cc(NC(=O)CCC(=O)N(CC2CCCO2)C(C(=O)NC2CCCC2)c2cccnc2)no1 (configuration not stated),3.67%,–
CCNc1ncc2ncc(=O)n(Cc3ccc(F)cc3)c2n1,–,1 µM (active)
CN(Cc1cnc2nc(N)nc(N)c2n1)c1ccc(C(=O)N[C@@H](CCC(=O)O)C(=O)O)cc1,-17.7%,–
COc1ccc(OC)c2[nH]c(=O)c(CCNC(=O)c3ccc(S(=O)(=O)N4CCCC4)cc3)cc12,-27.7%,–

SMILES,"activity, negative = inhibition",AC50
CCOc1ccc(NCc2nnc(SCc3ccccc3Cl)n2-c2ccccc2)cc1,–,7.08 µM (active)
CCN=C(Nc1ccc(Cl)cc1)c1cccnc1,-22%,–
O=C(CCN1C(=O)c2ccccc2C1=O)Oc1ccc2ccccc2c1,–,17.8 µM (active)
O=C1c2ccccc2C(=O)N1CCCCN(C(=O)c1cccc([N+](=O)[O-])c1)c1ccc(Cl)cc1,-14.2%,–
CCOc1cc(/C=N/O)cc(Cl)c1OC,–,1.41 µM (active)
Cc1ccc(Sc2cc(Cl)nc(N)n2)cc1,-23.8%,–
C[n+]1ccccc1/C=N\O,-6.64% [at 25.6 µM],–
CCn1c(SCC(=O)Nc2ccc3c(c2)OCCO3)nc2c(c1=O)SC(C)C2 (configuration not stated),–,12.6 µM (active)
CC1CCN(c2ccc(S(=O)(=O)Nc3cc(C(=O)O)cc(C(=O)O)c3)cc2[N+](=O)[O-])CC1,-20.9%,–
O=C(CNc1cccc(Cl)c1)c1ccc(Cl)cc1,–,3.16 µM (active)
COc1ccc(-c2cc(-c3c(O)c(OC)c4occc4c3OC)[nH]n2)cc1OC,–,6.31 µM (active)
O=c1c(-c2ccc(O)cc2)coc2cc(O)cc(O)c12,–,5.01 µM (active)
CCCC[C@]1(C2CCCC2)Cc2cc(OCC(=O)O)c(Cl)c(Cl)c2C1=O,-9.78%,–
Nc1[nH]c(=O)nc2c1ncn2[C@H]1O[C@@H](CO)[C@@H](O)[C@@H]1O,-0.635% [at 11.4 µM],–
CCCN1CCN(C(=O)CN2C(=O)CC(C)(C)S(=O)(=O)c3ccccc32)CC1,-7.7%,–
CC(C)[C@H]1C(=O)C(C(N)=O)=C(O)[C@]2(O)C(=O)C3=C(O)c4c(O)ccc(N(C)C)c4C[C@H]3C[C@@H]12,-1.01%,–
O=C(O)CNCCc1ccccc1,-1.5% [at 11.4 µM],–
O=C(CSc1nnc(-c2ccc(Cl)cc2Cl)n1C1CCCCC1)NC1CCS(=O)(=O)C1 (configuration not stated),0.975%,–
COc1ccc(-n2c(N)c(C(=O)NCc3ccco3)sc2=S)cc1,–,11.2 µM (active)

SMILES,"activity, negative = inhibition",AC50
Cc1ccc(C2=C(Cl)C(=O)C(c3ccc(C)cc3)=C(Cl)C2=O)cc1,-16.9% [at 2.29 µM],–
CC(C)C(NC(=O)OCc1ccccc1)C(=O)O (configuration not stated),-3.1%,–
Cc1oc(-c2ccccc2F)nc1CSCC(=O)NCc1ccc2c(c1)OCO2,–,1.58 µM (active)
CC1(C)Cc2c(sc3nc(SCC(=O)NCc4ccccc4)n(-c4ccccc4)c(=O)c23)CS1,4.62%,–
Cc1c(Cl)c(S(N)(=O)=O)cc(S(N)(=O)=O)c1NC(=O)c1ccc(Cl)cc1,-2.26% [at 11.4 µM],–
CCC(CC)C(=O)Nc1cccc(C(=O)Nc2ccc(OC)cc2[N+](=O)[O-])c1,-2.86%,–
CCOC(=O)N/N=C\c1ccc([N+](=O)[O-])o1,–,12.6 µM (active)
CN(C)c1ncc2nc(-c3cc(F)cc(F)c3)c(=O)n(CCc3ccccc3)c2n1,-4.68%,–
CC1=c2c(oc3cc(O)c(Nc4c(C)cc(O)cc4O)c(C)c23)=CC(=O)C1=Nc1c(C)cc(O)cc1O,–,3.16 µM (active)
Cn1nc(-c2ccccc2)c(C(=O)Nc2ccc(Cl)cc2)c1Cl,–,1.26 µM (active)
C=CCNC(=O)c1ccc2nc(-c3ccccc3)c(-c3ccccc3)nc2c1,–,15.8 µM (active)
CCCCNC(=O)C1CCN(Cc2ccccn2)CC1,5.66%,–
CN1CCN(c2ncc3nc(-c4ccc(Cl)cc4)c(=O)n(C4CC4)c3n2)CC1,–,15.8 µM (active)
[Cu].[O-]/N=C1/C(=[OH+])Nc2ccccc21.[O-]Nc1c(O)[nH]c2ccccc12,-20.1% [at 2.29 µM],–
CCN(CC)c1ccc(NC(=O)CSc2nnc3nc(C)cc(C)n23)cc1,1.82%,–
COc1ccc(/C=C(\C#N)C(N)=O)c(OC)c1,–,1.58 µM (active)
CC(=O)c1cc2c(cc1NC(=O)CCCC(=O)O)OCO2,-28%,–
Cc1c(NC(=O)C(Sc2ccccc2)c2ccccc2)cccc1[N+](=O)[O-] (configuration not stated),-9.98%,–
CCN(/C=N/c1sc2c(c1C#N)CCCCC2)CC,–,2.51 µM (active)
